Data published in PubChem BioAssay (Tox21).
Inconclusive results are not listed. Entries that show only a call come without a potency. Calls of active or inactive are those of the source. Unless noted, the call rests on the fitted dose curve; in most records, active means well fitted curve in the direction sought with a large enough effect in the repeat runs; inconclusive means weak or mixed curves; inactive means no such curve, though single readings can be large; an effect the other way counts as inactive or inconclusive.

How the values were obtained:
[1] = qHTS assay to identify small molecule antagonists of the thyroid receptor (TR) signaling pathway - cell viability counter screen (AID 743064); further: nearly all actives have a fitted effect of over 50% in size; further: potency means the concentration at half of the fitted maximal effect
Outline: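 GH3.TRE-Luc rat pituitary cells carrying a TRE-luciferase reporter were treated with compound plus 1 nM T3 (final) for 23.5 h at 37 °C. Viability was then read in the same wells by CellTiter-Fluor fluorescence after a further 30 min.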

[2] = qHTS assay to identify small molecule antagonists of the thyroid receptor (TR) signaling pathway (AID 743065); further: nearly all actives have a fitted effect of over 55% in size; further: potency means the concentration at half of the fitted maximal effect
Outline: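 GH3.TRE-Luc rat pituitary cells carrying two TR response elements driving luciferase were plated for 4 h, given compound plus 1 nM T3 (final), and incubated 23.5 h at 37 C. ONE-Glo luminescence measured reporter inhibition; CellTiter-Fluor fluorescence tracked cytotoxicity.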

[3] = test system: thyroid hormone receptor (rat, GH3 cells); test: qHTS assay to identify small molecule agonists of the thyroid receptor (TR) signaling pathway (AID 743066; calls by dose curve)
[4] = biological target: Estrogen receptor (Homo sapiens) (UniProt P03372); test: qHTS assay to identify small molecule antagonists of the estrogen receptor alpha (ER-alpha) signaling pathway (AID 743069; active means well fitted curve in the direction sought with a large enough effect in the signal ratio in the repeat runs, not every such curve was filed as active; the % refers to the signal ratio)
Sequence of Estrogen receptor (Homo sapiens) (P03372 whole entry, looked up): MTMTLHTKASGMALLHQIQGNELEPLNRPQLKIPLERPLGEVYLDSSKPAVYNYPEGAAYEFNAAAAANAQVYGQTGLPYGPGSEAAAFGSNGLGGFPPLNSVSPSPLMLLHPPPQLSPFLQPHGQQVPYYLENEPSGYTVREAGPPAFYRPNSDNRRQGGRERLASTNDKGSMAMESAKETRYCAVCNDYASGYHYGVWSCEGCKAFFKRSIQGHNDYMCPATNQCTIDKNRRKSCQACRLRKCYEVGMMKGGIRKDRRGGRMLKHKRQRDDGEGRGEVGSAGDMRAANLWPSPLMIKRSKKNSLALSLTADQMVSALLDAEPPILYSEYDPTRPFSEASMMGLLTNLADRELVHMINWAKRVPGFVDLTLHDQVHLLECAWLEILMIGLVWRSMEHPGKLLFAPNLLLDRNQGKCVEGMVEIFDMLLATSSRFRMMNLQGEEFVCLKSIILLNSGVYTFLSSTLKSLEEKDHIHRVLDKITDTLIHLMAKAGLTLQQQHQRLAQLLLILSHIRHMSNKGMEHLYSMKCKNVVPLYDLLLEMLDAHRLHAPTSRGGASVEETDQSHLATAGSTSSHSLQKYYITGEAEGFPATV
Outline: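 A 17beta-estradiol challenge was applied right after compound transfer to ER-alpha-UAS-bla HEK293 cells previously kept in charcoal-stripped serum. Plates stood 18 hr at 37C and 5% CO2; fluorescence was read following 2 hr FRET substrate loading at room temperature.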

[5] = qHTS assay to identify small molecule antagonists of the estrogen receptor alpha (ER-alpha) signaling pathway - cell viability counter screen (AID 743074; calls by dose curve;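 further: HEK293 cells carrying ER-alpha-UAS-bla reporter stimulated with 17beta-estradiol; nearly all actives have a fitted effect of over 45% in size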)
[6] = biological target: Estrogen receptor (Homo sapiens) (UniProt P03372); test: qHTS assay to identify small molecule agonists of the estrogen receptor alpha (ER-alpha) signaling pathway (AID 743075; calls by dose curve;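 further: HEK293 GripTite cells with ER-alpha and UAS-driven beta-lactamase reporter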; further: potency means the concentration at half of the fitted maximal effect)
[7] = biological target: Estrogen receptor (Homo sapiens) (UniProt P03372); test: qHTS assay to identify small molecule agonists of the estrogen receptor alpha (ER-alpha) signaling pathway using the BG1 cell line (AID 743079); conditions: BG1Luc4E2 cells, ERE-luciferase agonist, 22 h; activation: at 70.3 µM (top of the series); further: nearly all actives have a fitted effect of over 20% in size; further: potency means the concentration at half of the fitted maximal effect
[8] = qHTS assay to identify small molecule antagonists of the estrogen receptor alpha (ER-alpha) signaling pathway using the BG1 cell line (AID 743080; calls by dose curve;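 further: BG1 cells stimulated with 17beta-estradiol alongside compound; nearly all actives have a fitted effect of over 25% in size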)
Outline: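 Quantitative HTS on the Tox21 10K library: BG1 cells with endogenous ER-alpha and ERE-luciferase reporter, 17beta-estradiol stimulation, 21.5 h compound exposure, luminescence endpoint with parallel fluorescence cytotoxicity counter-read.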

[9] = qHTS assay to identify small molecule antagonists of the estrogen receptor alpha (ER-alpha) signaling pathway using the BG1 cell line - cell viability counter screen (AID 743081);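 further: compound given together with 17beta-estradiol as the ER stimulus; nearly all actives have a fitted effect of over 45% in size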
Aromatase (Homo sapiens) = Aromatase (Homo sapiens) (UniProt P11511); test: qHTS assay to identify aromatase inhibitors (AID 743083); further: nearly all actives have a fitted effect of over 55% in size
Sequence of Aromatase (Homo sapiens) (P11511 whole entry, looked up): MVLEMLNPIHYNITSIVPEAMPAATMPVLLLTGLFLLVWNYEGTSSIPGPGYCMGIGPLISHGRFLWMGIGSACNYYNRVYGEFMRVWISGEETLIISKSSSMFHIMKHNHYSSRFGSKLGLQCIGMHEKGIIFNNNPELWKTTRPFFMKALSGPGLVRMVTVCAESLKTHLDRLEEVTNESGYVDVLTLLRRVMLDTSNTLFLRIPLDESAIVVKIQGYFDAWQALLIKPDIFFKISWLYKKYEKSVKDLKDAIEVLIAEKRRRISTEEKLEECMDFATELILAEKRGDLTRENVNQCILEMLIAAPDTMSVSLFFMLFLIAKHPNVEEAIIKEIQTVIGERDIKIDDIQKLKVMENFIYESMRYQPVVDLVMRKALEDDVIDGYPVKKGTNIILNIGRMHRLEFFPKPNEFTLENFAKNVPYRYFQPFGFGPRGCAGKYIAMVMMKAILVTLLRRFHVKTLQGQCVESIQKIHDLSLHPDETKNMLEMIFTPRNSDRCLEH

[10] = qHTS assay to identify aromatase inhibitors - cell viability counter screen (AID 743084);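 further: cells stimulated with testosterone during compound exposure; nearly all actives have a fitted effect of over 55% in size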
[11] = biological target: Aryl hydrocarbon receptor (Homo sapiens) (UniProt P35869); test: qHTS assay to identify small molecule that activate the aryl hydrocarbon receptor (AhR) signaling pathway (AID 743085);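 further: HG2L7.5c1 human HepG2 liver cells with stably integrated DRE-driven firefly reporter; nearly all actives have a fitted effect of over 15% in size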
Sequence of Aryl hydrocarbon receptor (Homo sapiens) (P35869 whole entry, looked up): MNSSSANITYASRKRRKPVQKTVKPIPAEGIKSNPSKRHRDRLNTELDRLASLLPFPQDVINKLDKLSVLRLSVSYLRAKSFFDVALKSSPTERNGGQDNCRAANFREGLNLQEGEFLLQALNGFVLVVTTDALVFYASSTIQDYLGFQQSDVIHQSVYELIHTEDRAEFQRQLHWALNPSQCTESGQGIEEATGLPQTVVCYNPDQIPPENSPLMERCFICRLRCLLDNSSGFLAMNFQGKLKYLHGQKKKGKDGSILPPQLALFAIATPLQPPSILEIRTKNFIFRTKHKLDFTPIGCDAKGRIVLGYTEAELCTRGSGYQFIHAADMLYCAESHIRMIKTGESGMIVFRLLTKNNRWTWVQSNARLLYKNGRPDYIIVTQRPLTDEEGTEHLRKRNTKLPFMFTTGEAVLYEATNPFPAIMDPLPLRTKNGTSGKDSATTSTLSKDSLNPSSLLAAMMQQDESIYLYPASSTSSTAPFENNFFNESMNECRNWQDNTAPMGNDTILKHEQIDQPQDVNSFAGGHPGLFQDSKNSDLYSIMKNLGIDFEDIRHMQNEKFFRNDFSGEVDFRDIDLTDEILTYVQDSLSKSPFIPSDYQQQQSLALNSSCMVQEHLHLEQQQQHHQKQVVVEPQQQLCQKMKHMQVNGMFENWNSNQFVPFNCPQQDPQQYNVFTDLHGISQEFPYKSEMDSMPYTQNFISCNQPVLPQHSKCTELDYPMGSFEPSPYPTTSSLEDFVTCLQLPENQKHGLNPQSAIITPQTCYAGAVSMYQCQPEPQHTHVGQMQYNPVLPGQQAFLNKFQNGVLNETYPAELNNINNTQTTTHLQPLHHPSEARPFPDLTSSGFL
Outline: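 HepG2 cells (HG2L7.5c1) stably carrying a firefly luciferase reporter driven by 20 dioxin responsive elements were exposed to compound for 24 h at 37C after a 5 h settling period; luminescence rise (ONE-Glo) indicated activation.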

[12] = qHTS assay to identify small molecule that activate the aryl hydrocarbon receptor (AhR) signaling pathway - cell viability counter screen (AID 743086);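 further: HepG2 liver cells carrying the AhR DRE luciferase reporter; nearly all actives have a fitted effect of over 45% in size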
Outline: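 HepG2-AhR-luc (HG2L7.5c1) cells, 4000/well, were preincubated 5 h at 37C, exposed to compound in qHTS format for 24 hr at 37C, then given CellTiter-Fluor for 30 min; viability was read as fluorescence in the reporter wells.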

[13] = biological target: Peroxisome proliferator-activated receptor gamma (Homo sapiens) (UniProt P37231); test: qHTS assay to identify small molecule agonists of the peroxisome proliferator-activated receptor gamma (PPARg) signaling pathway (AID 743094; active means well fitted activation curve with a large enough effect in the signal ratio in the repeat runs, not every such curve was filed as active; the % refers to the signal ratio)
Sequence of Peroxisome proliferator-activated receptor gamma (Homo sapiens) (P37231 whole entry, looked up): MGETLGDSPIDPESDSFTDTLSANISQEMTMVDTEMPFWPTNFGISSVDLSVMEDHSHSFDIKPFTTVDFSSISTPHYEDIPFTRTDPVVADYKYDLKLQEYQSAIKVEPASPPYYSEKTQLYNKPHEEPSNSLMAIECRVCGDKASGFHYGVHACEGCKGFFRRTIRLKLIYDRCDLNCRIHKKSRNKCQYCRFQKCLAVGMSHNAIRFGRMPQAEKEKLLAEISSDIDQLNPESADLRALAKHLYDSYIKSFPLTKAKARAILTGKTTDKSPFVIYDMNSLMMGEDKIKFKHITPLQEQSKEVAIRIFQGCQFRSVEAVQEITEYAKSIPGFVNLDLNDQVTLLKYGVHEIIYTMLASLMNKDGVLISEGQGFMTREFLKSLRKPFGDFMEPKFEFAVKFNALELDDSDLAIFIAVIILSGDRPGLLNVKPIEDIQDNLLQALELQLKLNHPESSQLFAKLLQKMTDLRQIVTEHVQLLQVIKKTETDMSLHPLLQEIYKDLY
Outline: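 Agonism was assessed in a beta-lactamase reporter system, HEK293H cells with a stably integrated UAS-bla construct under PPARg control; the 17 h treatment at 37C preceded a 1 h room-temperature FRET substrate read.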

[14] = biological target: Peroxisome proliferator-activated receptor gamma (Homo sapiens) (UniProt P37231); test: qHTS assay to identify small molecule antagonists of the peroxisome proliferator-activated receptor gamma (PPARg) signaling pathway (AID 743191; calls by dose curve; further: nearly all actives have a fitted effect of over 30% in size; further: potency means the concentration at half of the fitted maximal effect)
Outline: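 GeneBLAzer PPARg UAS-bla HEK293H cells carrying a UAS-driven beta-lactamase reporter were plated at 3000 cells/well, preincubated 5 h at 37C, then given compound for 17 h at 37C; LiveBLAzer B/G FRET substrate was read after 1 h at room temperature.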

[15] = qHTS assay to identify small molecule antagonists of the peroxisome proliferator-activated receptor gamma (PPARg) signaling pathway - cell viability counter screen (AID 743194); further: nearly all actives have a fitted effect of over 55% in size
Outline: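 PPARg-UAS-bla HEK293H cells were plated, rested 5 h at 37 C, then treated with compounds plus rosiglitazone (50 nM final) for 17 h at 37 C; viability was then read by CellTiter-Glo luminescence after 30 min at room temperature.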

[16] = qHTS assay for small molecule agonists of the antioxidant response element (ARE) signaling pathway (AID 743202; active means well fitted activation curve with a large enough effect in the signal ratio in the repeat runs, not every such curve was filed as active; the % refers to the signal ratio; further: potency means the concentration at half of the fitted maximal effect)
Outline: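 Following a 16 h, 37 C exposure of reporter HepG2 cells (ARE-driven beta-lactamase, 2,000 cells/well) to compounds, FRET substrate was applied for 2 h at room temperature and fluorescence intensity recorded.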

[17] = qHTS assay for small molecule agonists of the antioxidant response element (ARE) signaling pathway - cell viability counter screen (AID 743203; calls by dose curve; further: nearly all actives have a fitted effect of over 55% in size)
Outline: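 ATP content via CellTiter-Glo luminescence served as the viability measure. Cells: ARE-bla HepG2, 2,000 per well. Exposure: 16 hrs, 37C/5% CO2.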

[18] = qHTS assay for small molecule activators of the heat shock response signaling pathway (AID 743210; active means well fitted activation curve with a large enough effect in the signal ratio in the repeat runs, with a control signal flat, not every such curve was filed as active; the % refers to the signal ratio)
Outline: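 Heat shock element–beta-lactamase HeLa reporter cells; qHTS with compounds for 5 h at 37 C; detection by FRET substrate fluorescence after 2.5 h at RT.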

[19] = qHTS assay for small molecule activators of the heat shock response signaling pathway - cell viability counter screen (AID 743209); further: nearly all actives have a fitted effect of over 50% in size
Outline: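 Compounds dissolved in DMSO were added to overnight-plated HSE-bla HeLa cells and left 5 h at 37 C. Cell viability was quantified by luminescence using CellTiter-Glo.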

| Compound | Potency [1] | Potency [2] | outcome [3] | Potency [4] | Potency [5] | Potency [6] | Potency [7] | Potency [8] | Potency [9] | Potency (Aromatase (Homo sapiens)) | Potency [10] | Potency [11] | Potency [12] | Potency [13] | Potency [14] | Potency [15] | Potency [16] | Potency [17] | Potency [18] | Potency [19] |
| --- | --- | --- | --- | --- | --- | --- | --- | --- | --- | --- | --- | --- | --- | --- | --- | --- | --- | --- | --- | --- |
| O=C(O)c1cccnc1C(=O)O | inactive | inactive | inactive | inactive | inactive | inactive | inactive | inactive | inactive | inactive | inactive | inactive | inactive | inactive | inactive | inactive | inactive | inactive | inactive | – |
| CC(COc1ccc(C(C)(C)C)cc1)OS(=O)OCCCl (centres undefined) | inactive | inactive | inactive | inactive | inactive | inactive | inactive | inactive | inactive | inactive | inactive | inactive | inactive | inactive | inactive | – | inactive | inactive | inactive | inactive |
| CCOC(=O)c1ccccc1C | inactive | inactive | inactive | inactive | inactive | inactive | inactive | inactive | inactive | inactive | inactive | inactive | inactive | inactive | inactive | inactive | – | – | inactive | inactive |
| COC(=O)CC(=O)C(C)(C)C | inactive | inactive | inactive | inactive | inactive | inactive | inactive | inactive | inactive | inactive | inactive | inactive | inactive | inactive | inactive | – | – | inactive | inactive | – |
| CCCCC(CC)COC(=O)COc1ccc(Cl)cc1C (centres undefined) | inactive | inactive | inactive | inactive | inactive | inactive | inactive | inactive | inactive | inactive | inactive | inactive | inactive | inactive | – | inactive | inactive | – | inactive | inactive |
| Oc1ccc(Nc2ccccc2)cc1 | 54.5 µM (active) | 43.3 µM (active) | inactive | – | inactive | 55 µM [activator] (active) | 30.6 µM (active) | inactive | inactive | inactive | inactive | inactive | inactive | – | 19.5 µM (active) | – | 27.3 µM (active) | inactive | inactive | inactive |
| CCOC(=O)/C=C/C(=O)O | inactive | inactive | inactive | inactive | – | inactive | inactive | inactive | inactive | inactive | inactive | – | inactive | inactive | – | – | 9.69 µM (active) | inactive | inactive | inactive |
